Results filed as inconclusive are left out. Where a call stands in place of a potency, no number is given. Activity calls are given as the source filed them. Calls follow the shape of the full dose curve.

This assay in a line: qHTS assay to identify small molecule agonists or antagonists of the thyroid stimulating hormone receptor (TSHR) signaling pathway - wild type cell line counter screen (AID 1259384). To be noted: HEK293 wild type, cAMP HTRF counter-screen; series mostly up to 92.4 µM. An excerpt:
U.S. Tox21 Program National Center for Advancing Translational Sciences [NCATS] NIH Chemical Genomics Center [NCGC] U.S. Environmental Protection Agency [EPA] National Institutes of Environmental Health Sciences [NIEHS] National Toxicology Program [NTP] U.S. Food and Drug Administration [FDA] Tox21 Assay Overview: TSHR is the receptor for thyrotropin (thyroid stimulating hormone or TSH), a member of the glycoprotein hormone family. TSH is released by the anterior pituitary gland and is the main regulator of thyroid gland growth and development. Upon binding circulating thyrotropin, a G-protein signal cascade activates adenylyl cyclase and […] cAMP concentration is increased. cAMP is a key second messenger involved extensively in cellular signal transduction pathways associated with the majority of G-protein coupled receptors (GPCRs). The activation of these GPCRs by neurotransmitters, lipids, nucleotides, peptides and hormones results in the activation or the inhibition of plasma membrane-bound adenylate cyclase through heterotrimeric G-proteins. A cell-based TSHR-Hek293 assay can be used to identify TSHR agonists. To eliminate the false positive compounds identified from screening a cell-based TSHR-Hek293 cell line, cAMP assay in a wild type Hek293 cells was used as a counter screening.
Tox21 Assay Protocol Summary: Hek293 cells (wild type) were dispensed at 800 cells/4 uL/well in 1536-well white plates using a Multidrop dispenser. After the assay plates were incubated at a 37 C/5% CO2 incubator for 18 hrs, 23 nL of compounds dissolved in DMSO, positive controls or DMSO only was transferred to the assay plate by a pin tool, followed by 1 ul medium containing Ro20-1724. After 30 min of incubation at room temperature, 2.5 ul/well of cAMP-d2 and 2.5 ul/well of anti-cAMP-cryptate were added respectively into the assay plates using a Flying Reagent Dispenser. The plates were incubated at room temperature for 1 hr. The fluorescence intensity in the plates was measured using an Envision plate reader. Each test compound was measured at 15 concentrations and in triplicates.
`CCOC(=O)C1=C[C@]2(CC)CCCN3CCc4c(n1c1ccccc41)[C@@H]32`: the Potency entry was “inactive”. On the same count and under the same terms, the value for `CCCCC(CC)COC(=O)CCCCCCCCC(=O)OCC(CC)CCCC` (stereo not given) was “inactive”; that for `ClCCOCCOCCCl` was “inactive”; that for `C=CC(=O)OCCOCCOC(=O)C=C` was “inactive”.

As for `CC(C)O.CC(C)O.CCOC(=O)/C=C(\C)O.CCOC(=O)/C=C(\C)O.[Ti]`, the Potency entry was “inactive”. For `CN1Cc2cc(C(=O)N3CCC(C4CCNCC4)CC3)ccc2NC(CC(=O)O)C1=O` (stereo not given), the Potency entry is “inactive”. Still for that read-out and setting: the value for `S=C([S-])NCCNC(=S)[S-].[Mn+2]` was “inactive”; that for `CCCCNc1ccc(C(=O)OCCOCCOCCOCCOCCOCCOCCOCCOCCOC)cc1` was “inactive”. Regarding `O=C1c2ccccc2S(=O)(=O)N1CCCCN1CCN(c2ncccn2)CC1`, the Potency entry was “inactive”.

Consider `CCCCCCCCCOS(=O)(=O)O`, for which the Potency result is “inactive”. Still for that read-out and setting: the value for `O=P(O)(OCc1ccccc1)OCc1ccccc1` was “inactive”; that for `CC1=CCCC(C)(C)C12CCC(C)O2` (stereo not given) was “inactive”. On the same count and under the same terms, the value for `Cc1cc(C(=O)O)ccc1[N+](=O)[O-]` was “inactive”. For the molecule `O=C(O)c1ccccc1Cl`, the Potency entry was “inactive”. Same read-out and setting: the value for `Cc1ccccc1S(=O)(=O)O` was “inactive”; that for `Nc1cc(C(=O)O)c(O)c(S(=O)(=O)O)c1` was “inactive”. The same measure, in the same setting: the value for `COC(C)OC` was “inactive”; that for `O=S(=O)(Oc1ccc(Cl)cc1)c1ccccc1` was “inactive”. On the same count and under the same terms, the value for `Nc1ccc([N+](=O)[O-])c(C(F)(F)F)c1` was “inactive”; that for `CCC(Cl)CCC(Cl)C(Cl)CC(Cl)C(Cl)C(Cl)CCl` (stereo not given) was “inactive”.

In the case of `O=C1OC(CN2CCOCC2)CN1/N=C/c1ccc([N+](=O)[O-])o1` (stereo not given), the Potency result was “inactive”. `c1ccc(-c2ccccn2)nc1`: the Potency result is “inactive”.

For the molecule `CC(CSC(=O)c1ccccc1)C(=O)N1C[C@@H](Sc2ccccc2)C[C@H]1C(=O)O` (stereo not given in full), the cAMP activity change is 7.8% [at 18.9 µM, hits give high values] (inactive). `CCCCCCCCO[C@@H]1O[C@H](CO)[C@@H](O)[C@H](O)[C@H]1O`: the Potency entry was “inactive”. Same read-out and setting: the value for `O=C(O)CC(=O)C(=O)O` was “inactive”. Turning to `O=C1[C@H]2CCCC[C@H]2C(=O)N1CCCCN1CCN(c2nsc3ccccc23)CC1`, the Potency result is “inactive”. `COc1cc2c(cc1OC)C(C(C(=O)N(CCc1ccc(OC)c(OC)c1OC)CCc1ccc(OC)c(OC)c1OC)c1ccccc1)=NCC2` (stereo not given): the Potency result is “inactive”.

Regarding `CCCCC(CC)CN1C(=O)C2C3C=CC(C3)C2C1=O` (stereo not given), the Potency entry is “inactive”.

In the case of `CC(C)(COC(=O)c1ccccc1)COC(=O)c1ccccc1`, the Potency entry is “inactive”. On the same count and under the same terms, the value for `Cc1ccc(C(C)OC(=O)C2(C)CCC(C(=O)O)C2(C)C)cc1` (stereo not given) was “inactive”; that for `N=c1ccn2c(n1)O[C@H]1[C@H](O)[C@@H](CO)O[C@H]12` was “inactive”. On the same count and under the same terms, the value for `C[N+]1(CC2COC(c3ccccc3)(C3CCCCC3)O2)CCCCC1` (stereo not given) was “inactive”; that for `C[C@H](CCC(=O)O)[C@H]1CC[C@H]2[C@@H]3CC[C@@H]4C[C@H](O)CC[C@]4(C)[C@H]3C[C@H](O)[C@]12C` was “inactive”. Same read-out and setting: the value for `OC(C#CCN1CCCC1)(c1ccccc1)c1ccccc1` was “inactive”; that for `CO[C@@H]1[C@H](OC(=O)/C=C/C=C/C=C/C=C/C(=O)O)CC[C@]2(CO2)[C@H]1[C@@]1(C)O[C@@H]1CC=C(C)C` was “inactive”; that for `CC(=O)NO` was “inactive”.

Take `OCCN1CCN(CCCN2c3ccccc3C=Cc3ccccc32)CC1`: the Potency result is “inactive”.

On to `C=C1C(=C/C=C2\CCC[C@]3(C)[C@@H]([C@H](C)/C=C/[C@@H](O)C4CC4)CC[C@@H]23)C[C@@H](O)C[C@@H]1O`, for which the Potency entry is “inactive”. On the same count and under the same terms, the value for `Nc1ccccc1S(=O)(=O)c1ccccc1` was “inactive”; that for `CCN(CC)CCOC(=O)C(Cc1cccc2ccccc12)CC1CCCO1` (stereo not given) was “inactive”.

Values taken from PubChem BioAssay (Tox21).
